# Screening results from PubChem.
# This is a sample that favours compounds with a hit; in the whole collection about 3.3% have one here.
# Statin myotox sup = suppressors of statin myotoxicity in C2C12 myotubes, primary screen, cell-based, single point, plate reader; rescue of ATP level, % at 7.49 µM; hit rate 0.78% among 330,000; AID 602340, 2012; C2C12 myotubes + simvastatin, ATP luminescence, 48 h; scaled: DMSO 0, geranylgeraniol control 100;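 active = mean ATP rescue above about 67%, or every replicate alone reaching that limit, limit read from the data, passing the limit was not always enough; inconclusive = no clear call, values can overlap the other calls; inactive = mean under the limit and some replicate under it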;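 also: myotubes were challenged with 10 µM simvastatin during compound exposure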
# Wnt bcat act = Wnt/beta-catenin pathway activators, primary screen, cell-based, plate reader, single point | Wnt/beta-catenin reporter cell assay, activator | activation, % at 9.35 µM | AID 743398, 2014 | hit rate 1.2% among 300,000; in the data active = activation above about 30%, passing the limit was not always enough; inconclusive = no clear call, values can overlap the other calls;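 also: 0% = neutral control wells and 100% = positive control wells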
# GAA850 FXN act = FXN promoter activators, primary screen, cell-based, luciferase luminescence, HEK293 lucGAA850 | HEK293 lucGAA850 FXN promoter luciferase reporter, 24 h; percent of 10 µM SAHA response | activation, % at 6 µM | hit rate 0.56% among 360,000 | AID 540364, 2011;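 active = activation above the average of all compounds screened plus 3 SD, cutoff fixed separately per campaign, cut at about 7.5% in these data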;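 also: 0% = DMSO wells and 100% = 10 µM SAHA wells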
# MITF act = activators of MITF-driven TRPM1 promoter reporter, primary screen, cell-based, SK-MEL-5, luciferase, single point | activation, % at 12.5 µM | SK-MEL-5 TRPM1-promoter luciferase, 24 h; % of positive control, neutral wells = 0 | hit rate 0.75% among 300,000;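 active = mean activation of at least 80% with every replicate also reaching 80%; inconclusive = mean reaches 80% but some replicate falls short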;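 also: 0% = neutral control wells and 100% = parthenolide positive control wells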
# esBAF inh = Bmi1 luciferase reporter increase in mESCs, primary screen, esBAF inhibitor project, mouse ES cells, Bmi1 luciferase knock-in, single point; reporter increase, % at 12.5 µM; 24 h; 100% = twice the neutral-well signal; hit rate 2% among 350,000; in the data active = activation above about 40%; inconclusive = no clear call, values can overlap the other calls;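 also: 0% = median of the plate's neutral control wells and 100% = double that signal; a rise in the Bmi1 reporter signal indicates esBAF inhibition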
# * hit, by the source's call; ? = inconclusive; . = no result shown.
SMILES,Statin myotox sup,Wnt bcat act,GAA850 FXN act,MITF act,esBAF inh
CCc1cc2cc(C(=O)Nc3ccccc3F)sc2s1,.,-1.3,2.7,52.3,18.2
Fc1ccc2nc(N3CCCC3)sc2c1,?,-0.3,5.5,156.0*,?
O=Cc1cccc(OCc2cccc3ccccc23)c1,9.1,9.6,3.7,67.5,66.5*
CO[C@H]1CN(C)C(=O)c2ccc(NC(=O)NC(C)C)cc2OC[C@H](C)N(Cc2ccc(-c3ccccn3)cc2)C[C@H]1C,-15.9,.,.,.,3.2
CC(C)(C)C(=O)Nc1nc(-c2ccccc2)ns1,.,.,1.2,.,48.6*
CN(C)Cc1csc(NC(=O)Nc2ccccc2Oc2ccccc2)n1,72.8*,-1.4,3.6,.,-2.4
O=C(C1CCOCC1)N1CC[C@H]2[C@H](CO)Nc3ccc(Br)cc3[C@H]21,23.3,.,.,.,-5.5
C[C@H](CO)N1C[C@H](C)[C@@H](CN(C)Cc2ccc(C(F)(F)F)cc2)Oc2ccc(NC(=O)Cc3ccccc3)cc2CC1=O,115.6*,.,.,.,5.3
C[C@@H]1CCCCO[C@@H](CN(C)C(=O)Nc2ccccc2)[C@@H](C)CN([C@H](C)CO)C(=O)c2cc(NC(=O)c3ccccc3)ccc2O1,.,.,.,.,-5.1
O=c1[nH]c2ccccc2nc1CCc1ccccc1,.,31.4*,6.2,78.4,.
CNC[C@@H]1OCCCC[C@@H](C)Oc2ccc(NS(=O)(=O)c3ccc(OC)cc3)cc2C(=O)N([C@@H](C)CO)C[C@H]1C,-4.4,.,.,.,2.0
Nc1c(-c2ccccc2)cnn1-c1cccc(C(F)(F)F)c1,-25.7,.,5.0,55.8,54.0*
CC(=O)Nc1ccc(-c2csc(NCCc3ccccc3)n2)cc1,39.9,2.6,2.4,.,46.7*
C=CCN(CC=C)CCOc1cc(C)ccc1[N+](=O)[O-],.,0.2,1.7,0.8,.
C[C@H](NC(=O)C[C@H]1CC[C@@H](NC(=O)C2CCC2)[C@H](CO)O1)c1ccccc1,8.2,.,.,.,-2.7
Cc1ccc2c(c1)c1cccc3c1n2CCN3CCC(N)=O,-11.0,.,-1.5,76.1,74.8*
CO[C@@H]1CN(C)C(=O)c2ccc(NC(=O)C3CC3)cc2OC[C@H](C)N(Cc2cncnc2)C[C@@H]1C,-3.7,.,.,.,-1.8
O=C(Nc1cccc(Cl)c1Cl)c1csc([C@@H]2O[C@H](CO)[C@@H](O)[C@H]2O)n1,-12.8,19.0,2.1,.,50.1*
CO[C@@H]1CN(C)C(=O)c2cc(NC(=O)NC(C)C)ccc2OC[C@@H](C)N(Cc2ccccn2)C[C@@H]1C,-6.4,.,.,.,-2.0
COc1ccc(COc2cccc(C=O)c2)cc1,-2.1,20.3,1.8,7.3,21.6
C[C@@H]1CN([C@H](C)CO)C(=O)Cc2cc(NC(=O)CCC(F)(F)F)ccc2O[C@H]1CN(C)Cc1ccncc1,-15.5,.,.,.,3.1
O=C(COc1cc(F)ccc1[N+](=O)[O-])Nc1ccc2c(c1)OCO2,-4.3,22.4,4.8,64.5,57.3*
Cc1cccc(N2CCN(C(=O)c3ccc4nc(N5CCCCC5)sc4c3)CC2)c1C,4.9,10.9,5.4,34.9,61.2*
Cc1cccc(N2C(=O)N3[C@H](c4ccc(F)cc4)[C@@H]4C(=O)N(C5CCCCC5)C(=O)[C@@H]4[C@]3(Cc3ccc(Cl)cc3)C2=O)c1,16.2,-4.6,4.7,-13.3,-6.1
C[C@H]1CN([C@@H](C)CO)C(=O)c2cc(C#Cc3ccccn3)cnc2O[C@@H]1CN(C)CC1CCCC1,11.7,.,.,.,-0.7
SMILES,Statin myotox sup,Wnt bcat act,GAA850 FXN act,MITF act,esBAF inh
O=C(N/N=C/c1ccc(OCc2ccc(F)cc2)cc1)c1ccccc1,.,0.9,-1.2,41.8,.
Nc1c(-c2ccc(Cl)cc2)cnc2c(-c3ccccc3)cnn12,-22.4,36.2*,5.7,75.1,24.7
Cc1cc(C)nc(SCc2n[nH]c(=S)n2C)n1,91.9*,-2.2,0.3,0.2,-9.9
COc1cccc(NC(=O)N(C)C[C@@H]2Oc3cc(C#Cc4ccc(F)cc4)ccc3S(=O)(=O)N([C@@H](C)CO)C[C@@H]2C)c1,-34.6,.,.,.,-16.1
C[C@@H]1CN([C@@H](C)CO)C(=O)c2cc(C#C[C@@H](C)O)cnc2O[C@H]1CN(C)C(=O)c1ccccc1F,-8.6,.,.,.,-0.1
O=C(Nc1cc(Cl)ccc1O)c1cc(-c2ccco2)on1,7.4,30.0,4.3,74.0,66.7*
O=C(NCc1cccs1)c1cc(-c2cccs2)on1,-3.3,.,3.8,60.9,?
Clc1ccc(C=NNc2ccccn2)c(Cl)c1,-3.5,21.0,1.8,0.0,43.5*
O=C1/C(=C\c2ccc(O)cc2)SC(=S)N1/N=C/c1ccc(O)cc1,.,50.8*,1.4,12.4,.
O=C(Nc1ccccc1Cl)C(=O)c1cn(CC(=O)N2CCOCC2)c2ccccc12,0.3,38.8*,4.0,83.2*,52.1*
O=C(O)c1cccc(-c2csc(C(O)c3ccc(F)c(F)c3)n2)c1 (stereo not given),2.1,18.9,0.6,.,43.7*
CO[C@H]1CN(C)C(=O)c2ccc(NC(=O)NC(C)C)cc2OC[C@@H](C)N(Cc2cncnc2)C[C@H]1C,8.6,.,.,.,-0.5
Cn1ccnc1SCC(=O)Nc1ccc(Oc2ccccc2)cc1,.,6.9,5.1,?,49.8*
C[C@H](CO)N1C[C@H](C)[C@@H](CN(C)C(=O)Nc2ccc3c(c2)OCO3)Oc2ccc(NC(=O)c3ccncc3)cc2CC1=O,-10.9,.,.,.,2.1
Cc1cc(C)nc(SC(C(=O)O)c2ccccc2)n1 (stereo not given),.,-0.6,-0.7,-5.7,.
CO[C@H]1CN(C)C(=O)c2cc(NC(=O)NC3CCCCC3)ccc2OC[C@H](C)N(CC2CC2)C[C@@H]1C,-16.1,.,.,.,0.7
CSc1nc(N)n2nc(-c3ccc(Cl)cc3)cc2n1,-3.6,48.7*,1.7,.,?
CC(=O)N(C)C[C@@H]1Oc2cc(-c3ccccc3C)ccc2S(=O)(=O)N([C@H](C)CO)C[C@@H]1C,8.2,.,.,.,-0.7
Oc1c(C(c2ccccn2)N2CCC(Cc3ccccc3)CC2)cc(Cl)c2cccnc12 (stereo not given),.,203.9*,.,.,.
COc1ccc(C2=NN(C(=O)c3ccncc3)C(c3ccccc3O)C2)cc1 (stereo not given),14.2,2.3,2.6,20.9,19.6
COc1ccc(NC(=O)NCCC2=CCCCC2)cc1,.,52.0*,3.6,56.1,.
O=C(Nc1nc2c(F)cccc2s1)c1ccco1,0.7,43.2*,-1.5,59.1,31.2
COc1cc2c(cc1OC)-c1cc(Nc3ccc(C(=O)O)cc3)nc(=O)n1CC2,-12.9,1.1,1.0,4.7,1.7
CCOc1ccc(N2C(=O)Cc3ccccc3C2=O)cc1,13.9,-0.4,-0.6,3.3,0.1
CCc1ccccc1NC(=O)CCN1C(=O)c2ccccc2C1=O,132.8*,-1.1,-0.4,-3.0,-7.2
C/C(=N/NC(=O)c1cc2ccccc2cc1O)C1C(=O)c2ccccc2C1=O,-12.1,-3.0,2.8,-4.8,50.5*
O=S(=O)(c1cccs1)N1CN(Cc2ccc(Cl)cc2)c2nc3ccccc3nc21,30.1,.,0.9,3.4,54.4*
O=C(CC1CCCC1)Nc1nc2ccccc2[nH]1,2.4,39.7*,4.3,.,62.3*
